Screening results as filed in PubChem.
USP2a block: inhibitors of human ubiquitin-specific protease USP2a. USP2 core, Ub-CHOP2 coupled fluorogenic reporter, 485/531. O75604. hit rate 0.01% among 330,000. Potency, µM (highest dose often 38.3 µM), for inactives: at the top dose activity change, negative = inhibition, most hits filed as inhibitors;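 further: plate controls were DMSO wells for no effect and full inhibition by NEM control for full effect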
Target sequence (O75604 whole entry, looked up): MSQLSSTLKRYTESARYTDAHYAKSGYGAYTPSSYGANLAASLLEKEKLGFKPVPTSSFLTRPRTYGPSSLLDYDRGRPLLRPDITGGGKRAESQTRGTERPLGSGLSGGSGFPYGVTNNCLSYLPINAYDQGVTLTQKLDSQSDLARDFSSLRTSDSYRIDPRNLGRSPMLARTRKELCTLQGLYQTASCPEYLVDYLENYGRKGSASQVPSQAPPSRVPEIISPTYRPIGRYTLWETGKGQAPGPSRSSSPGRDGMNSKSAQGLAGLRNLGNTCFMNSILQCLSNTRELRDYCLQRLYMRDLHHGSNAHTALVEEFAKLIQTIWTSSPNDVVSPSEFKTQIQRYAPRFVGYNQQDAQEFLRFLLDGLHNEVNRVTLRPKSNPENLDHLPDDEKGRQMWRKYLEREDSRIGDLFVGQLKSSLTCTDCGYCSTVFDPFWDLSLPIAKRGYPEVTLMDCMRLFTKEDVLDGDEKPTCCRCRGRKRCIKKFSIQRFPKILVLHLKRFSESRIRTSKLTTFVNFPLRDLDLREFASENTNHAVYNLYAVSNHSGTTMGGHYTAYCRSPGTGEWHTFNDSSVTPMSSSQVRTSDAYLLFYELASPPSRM
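Cell-free coupled assay: 10nM USP2 core preincubated 30min RT with compound in Tris-HCl pH 8.0/CaCl2/CHAPS buffer, then 25nM Ub-CHOP2 and 25nM reporter substrate; fluorescence (Ex 485/Em 531) read after 60min RT, normalized to NEM inhibition, concentration-response curves fitted.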
TSG101-PTAP inh: blocks PTAP/TSG101 interaction to inhibit HIV-1 budding; Q99816; Fluorescence polarization, FITC-PTAP peptide / Tsg101 binding; Potency, µM (top dose mostly 115 µM), inactives show at the top dose activity change, negative = inhibition, hits mostly inhibitors; AID 493005; 340,000 tested, under 10 active; active means well fitted inhibition curve with a large enough effect in the main read-out, with a control signal flat, not every such curve was filed as active; inconclusive means small, poorly fitted or top-dose-only effect, or effect the other way, or a change in a side signal; inactive means no such curve, though single readings can be large or run the other way; further: % of control where 0% means no effect
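Tsg101 binding domain (10 uM final) was mixed with compound and a FITC-labeled PTAP peptide (50 nM final) in HEPES pH 7.5 buffer with NaCl, Tween 20, EDTA and TCEP; fluorescence polarization was read after 20 min at r.t.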
12-LOX inh: inhibitors of human 12S-lipoxygenase ALOX12; P18054; Potency, µM (doses to about 108 µM), for inactives: at the highest dose activity change, negative = inhibition, actives largely listed as inhibitors; AID 1671190; purified 12hLO, xylenol orange hydroperoxide absorbance; hit rate 1.1% among 580,000; further: on the % scale 0 is the no-effect control and ±100 the full control effect
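Purified human 12hLO (150 nM final) in 25 mM Hepes, 0.01% Triton X-100, pH 7.0 was preincubated 15 min at room temperature with compound. Then 40 uM arachidonic acid was added, 30 min. Hydroperoxide was read by Fe-XO absorbance ratio 573/405 nm.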
Eya2 inh: inhibitors of human Eya2 phosphatase activity; O00167; recombinant Eya2, OMFP fluorescence dephosphorylation (OMFP is methylfluorescein phosphate); Potency, µM (titrated, usually from 76.9 µM), without a hit: at the highest dose activity, negative = inhibition, actives largely listed as inhibitors; hit rate 0.006% among 330,000; AID 488837; further: on the % scale 0 is the no-effect control and ±100 the full control effect
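Eya2 (0.2 uM) preincubated 10 min at ambient with compound, then OMFP substrate added at 50 uM; 10 min reaction in 50 mM HEPES pH 7.5, 50 mM NaCl, 5 uM MgCl2, 0.05% BSA, 1 mM DTT. Fluorescence read at Ex 485/Em 525 nm.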
Numbers without * were called inactive; ! = not active in a repeat; [ ] = dose if it differs, or a comment. The list is not random: actives were taken first. Their share in the collection is about 1.1%. Unless noted, the call rests on the fitted dose curve; in most records, active means well fitted curve in the direction sought with a large enough effect; inconclusive means small, poorly fitted or top-dose-only effect, or another doubt; inactive means no such curve, though single readings can be large; an effect the other way counts as inactive or inconclusive. Potency means the concentration at half of the fitted maximal effect.

How did O=C(NCCN1CCC(n2c(=O)[nH]c3ccccc32)CC1)c1ccc(Cl)c(Cl)c1 do in these assays?
12-LOX inh: 32µM*

Results for CCCN(CCC)c1nc2ccccc2nc1C(C#N)C(=O)OCCOC (stereo unspecified) ?
TSG101-PTAP inh: -3%; 12-LOX inh: inconclusive

How did O=C(NCc1ccc(Cl)cc1)C1CCN(C(=O)c2ncn3c2COC(c2ccccc2)C3)CC1 (stereo unspecified) do in these assays?
12-LOX inh: 41%

How did O=C(Nc1cccc2ccccc12)O[C@@H]1CO[C@H]2[C@@H]1OC[C@@H]2NC(=S)Nc1ccc(Cl)cc1 do in these assays?
12-LOX inh: 35µM*

Results for NS(=O)(=O)c1ccc(-c2ccc(C=C3C(=O)c4ccccc4C3=O)o2)cc1 ?
USP2a block: 2%; TSG101-PTAP inh: -1%; 12-LOX inh: 4%; Eya2 inh: 4%

How did COc1cc(/C=C2\C(=O)ON=C2c2ccccc2)cc(OC)c1OC do in these assays?
USP2a block: -1%; TSG101-PTAP inh: -2%; 12-LOX inh: inconclusive; Eya2 inh: 3%

How did O=c1[nH]c(C2CCCN(CC3CCCC3)C2)nc2ccc(F)cc12 (stereo unspecified) do in these assays?
12-LOX inh: 30%

How did CC(C)(C)C(=O)Nc1cc(S(=O)(=O)Nc2ccc(Cl)cc2)ccc1O do in these assays?
USP2a block: 5%; TSG101-PTAP inh: -5%; 12-LOX inh: 40µM*; Eya2 inh: -10%

Results for COC(=O)CCC(=O)Nc1ccc(Cl)c(Cl)c1 ?
USP2a block: 0%; TSG101-PTAP inh: -2%; 12-LOX inh: -23%; Eya2 inh: -2%

Results for Cc1nc(C)c(C(=O)N2CCC[C@H](n3c(=O)n(Cc4ccccc4)c4cccnc43)C2)s1 ?
12-LOX inh: 51%

Results for COc1ccc([C@H]2Cc3cc(O)cc(O)c3C(=O)O2)cc1O ?
USP2a block: 7%; TSG101-PTAP inh: -2%; 12-LOX inh: 22µM*; Eya2 inh: 3%

Results for C[N+]1(CC(=O)OCCCC2CCCCC2)CCOCC1 ?
12-LOX inh: 11µM*

Results for C=CCNC(=S)N/N=C(\C)c1cccc(OC)c1 ?
USP2a block: 4%; TSG101-PTAP inh: -1%; 12-LOX inh: inconclusive; Eya2 inh: -7%

Results for CCOC(=O)[C@]12CCC=C1N(Cc1ccc3c(c1)OCO3)C(=O)[C@H](CC(=O)NCCc1ccccc1OC)C2 ?
12-LOX inh: 40µM*

What do the screens show for `Cn1c(=O)[nH]c(=O)c2c1nc(N1CCC(C(N)=O)CC1)n2Cc1ccccc1Cl`?
12-LOX inh: -22%

Results for O=C(c1cccc(Cl)c1)N1CCC2(C1)NC(=O)N(Cc1ccc(Cl)cc1)C2=O (stereo unspecified) ?
12-LOX inh: 40µM*

How did Cc1ccc(C(=O)O)cc1NC(=S)NC(=O)c1ccc([N+](=O)[O-])c(C)c1 do in these assays?
USP2a block: 2%; TSG101-PTAP inh: -5%; 12-LOX inh: 20µM*; Eya2 inh: 9%

What do the screens show for `COc1cccc(CN2CCNc3cc(Nc4ccccc4)ncc3C2)c1`?
12-LOX inh: -1%[176 µM]

What do the screens show for `COc1ccc(-c2cc(N3CCCC(NC(=O)c4cccc(C#N)c4)C3)n[nH]2)cc1` (stereo unspecified)?
12-LOX inh: 47%

How did O=C([C@H]1O[C@H](CCN2CCN(Cc3ccccc3)CC2)CC[C@@H]1O)N1CCN(c2ccc(F)cc2)CC1 do in these assays?
12-LOX inh: 9%

What do the screens show for `CN(C)CCCN=c1c2ccccc2n(C)c2[nH]c(=O)n(C)c(=O)c12`?
12-LOX inh: 22µM*

What do the screens show for `Clc1ccc2oc(-c3ccccc3)cc(=NCCCN3CCOCC3)c2c1`?
USP2a block: -2%; TSG101-PTAP inh: -1%; 12-LOX inh: 14µM*; Eya2 inh: 2%

What do the screens show for `CNC(=O)CCC[C@H]1NC[C@@H]2CC1CN(Cc1ccccc1)C2`?
12-LOX inh: 8.9µM*

How did O=C(O)c1ccc2ncsc2c1 do in these assays?
USP2a block: 6%; TSG101-PTAP inh: -5%; 12-LOX inh: 45µM*; Eya2 inh: 13%

How did Cc1ccc2c(c1)C1NC(=S)NC(C)(O2)C1C(=O)Nc1ccc(Cl)cc1 (stereo unspecified) do in these assays?
USP2a block: 4%; TSG101-PTAP inh: 5%; 12-LOX inh: 28µM*; Eya2 inh: -10%

Results for CCN(CC)CCOc1ccc2c(c1)C(=O)c1cc(OCCN(CC)CC)ccc1-2 ?
12-LOX inh: 22µM*!

Results for COc1ccc(CCCC(=O)NC2CCCCC2C)c(C)c1 (stereo unspecified) ?
USP2a block: 3%; TSG101-PTAP inh: -1%; 12-LOX inh: 8.9µM*; Eya2 inh: -11%
